Assay outcomes (PubChem BioAssay)
This is a sample that favours compounds with a hit; in the whole collection about 5.4% have one here.
Six1-Eya2 blk – qHTS Assay for Inhibitors of the Six1/Eya2 Interaction; AID 651725, 2012; activity change, % (test concentration not listed); 0.56% of 360,000 active; AlphaScreen GST-Six1/His-Eya2 binding, biochemical; stronger effect = lower value; Homeobox protein SIX1 (Homo sapiens) + Protein phosphatase EYA2 (Homo sapiens), …; in the data active = activity change below about -65%; inconclusive = mostly about -30% to -63%; also: % is scaled to controls: 0 for no effect and ±100 for the full control effect
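Compounds are tested against tagged Six1 and Eya2 proteins bridged by glutathione donor and nickel acceptor beads; after a one-hour incubation at 37 °C without light, AlphaScreen emission is recorded.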
Gal4-VP16 FLuc – VP16 counterscreen qHTS for inhibitors of ROR gamma transcriptional activity. Drosophila S2 Gal4-VP16 UAS-luciferase, luminescence, 20 h. Potency, µM (titrated, usually from 53.6 µM), without a hit: top-dose activity, negative = inhibition, most hits filed as inhibitors. 3.5% of 310,000 active;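 also: Gal4-VP16 expression switched on by copper sulfate through the metallothionein promoter; potency is read from the fitted curve at half-maximal effect; % is scaled to controls: 0 for no effect and ±100 for the full control effect; nearly all actives have a fitted effect of over 50% in size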
RORgamma inh – qHTS for inhibitors of ROR gamma transcriptional activity. Drosophila S2 Gal4-RORgamma UAS-luciferase reporter, 20 h. Nuclear receptor ROR-gamma (Mus musculus), P51450. 5.4% of 310,000 active. Potency, µM (titrated, usually from 53.6 µM), for the others: at the top dose activity change, negative = inhibition, actives largely listed as inhibitors. AID 2551, 2010; also: potency is read from the fitted curve at half-maximal effect; % is scaled to controls: 0 for no effect and ±100 for the full control effect; nearly all actives have a fitted effect of over 60% in size
Target sequence (P51450 whole entry, looked up, the tested form may be a part): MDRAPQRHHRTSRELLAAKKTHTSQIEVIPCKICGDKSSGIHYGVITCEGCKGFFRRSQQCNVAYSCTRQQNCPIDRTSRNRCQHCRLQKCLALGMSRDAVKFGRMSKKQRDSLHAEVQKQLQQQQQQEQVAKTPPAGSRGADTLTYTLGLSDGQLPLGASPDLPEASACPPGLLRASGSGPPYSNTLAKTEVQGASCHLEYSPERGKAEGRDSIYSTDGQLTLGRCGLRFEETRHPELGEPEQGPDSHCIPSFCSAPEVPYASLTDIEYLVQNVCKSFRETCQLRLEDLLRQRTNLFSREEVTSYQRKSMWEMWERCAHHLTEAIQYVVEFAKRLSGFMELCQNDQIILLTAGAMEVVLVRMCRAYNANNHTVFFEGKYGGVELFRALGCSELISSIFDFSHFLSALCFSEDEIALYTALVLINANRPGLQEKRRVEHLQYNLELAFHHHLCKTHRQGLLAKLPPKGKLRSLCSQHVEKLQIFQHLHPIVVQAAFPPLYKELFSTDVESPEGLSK
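Luminescence from a UAS-regulated Photinus luciferase reporter in stably transfected Drosophila Schneider cells is measured; decreased signal marks ROR gamma inhibition. Fusion expression is induced by 700 uM copper sulfate for 20 hr.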
CtBP-E1A inh – qHTS Assay for Inhibitors of the CtBP/E1A Interaction. 0.49% of 340,000 active. activity change, % (no concentration beside the values). CtBP / adenovirus E1A interaction (AlphaScreen). AlphaScreen GST-E1A/His-CtBP binding, 1536-well; stronger effect = lower value; in the data active = activity change below about -65%; inconclusive = mostly about -30% to -63%; also: % is scaled to controls: 0 for no effect and ±100 for the full control effect
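GST-E1A and His-tagged CtBP (125 nM each as 5X stock) were preincubated with pin-transferred compound for 2 h at 37 °C in the dark, then glutathione donor and nickel acceptor beads were added for 1 h before AlphaScreen reading.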
p53 reactivation – qHTS assay for re-activators of p53 using a Luc reporter. H1299 p53-A138V BP100-luciferase reporter, luminescence, 24 h. Potency, µM (highest dose often 92.2 µM), for inactives: top-dose activity change, positive = activation, hits mostly activators. 0.063% of 320,000 active; also: potency is read from the fitted curve at half-maximal effect; % of control where 0% means no effect; nearly all actives have a fitted effect of over 45% in size
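H1299 (p53-null), stable ts p53-A138V + BP100-Luc; 1000 cells/well, Opti-MEM/10% FBS; cpd 4 pt, 1:5; 24 h, 37 deg C, 5% CO2; detection reagent 10 min RT; luminescence.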
Active calls of the source: *; ? = inconclusive; . = not tested or not shown; [ ] = another dose, or the depositor's remark. Unless noted, calls follow the shape of the dose curve; as a rule, active = well fitted curve in the direction sought with a large enough effect; inconclusive = small, poorly fitted or top-dose-only effect, or another doubt; inactive = no such curve, though single readings can be large; an effect the other way counts as inactive or inconclusive.

SMILES	Six1-Eya2 blk	Gal4-VP16 FLuc	RORgamma inh	CtBP-E1A inh	p53 reactivation
COc1ccc(N2C(S)=C(C#N)C(=O)NC2c2ccc(OC)c(OC)c2)cc1 (stereo not drawn)	11.2	-28.3%	11.2µM*	0.0	2.4%
CCOC(=O)/C=C/C(=O)Nc1ccc(-c2nnc3n2CCCCC3)cc1	-11.8	10.3%	0.4%	-65.7*	7.2%
Cc1c(C#N)c(O)[nH]c(=O)c1N=Nc1ccc(Br)cc1C(=O)O	-70.9*	?	-29.8%	-88.6*	0.4%
CC(C)N(C(=S)NCc1ccccc1)c1ccccc1	3.7	?	7.94µM*	0.0	0.9%
O=C(CC(=O)Nc1nc(C23CC4CC(CC(C4)C2)C3)cs1)NCCO	1.0	3.1%	-2.4%	-2.4	-2.8%
Cc1cc(NC(=O)CSc2nnc(C(F)(F)F)n2C)no1	0.0	.	.	-5.9	0.4%
CCOC(=O)N1CCN(S(=O)(=O)c2ccc(C(=O)Nc3nnc(C)o3)cc2)CC1	?	?	?	-7.4	3.0%
O=C1/C(=C\c2cccnc2)SC(=S)N1C1CCS(=O)(=O)C1 (stereo not drawn)	-7.0	?	6.31µM*	-10.6	-7.7%
COc1ccc(NC(=O)c2cnn(-c3ccccc3)c2C)cc1OC	-9.9	13.2%	43.6%	0.5	?
C(=C\c1nc2ccccc2[nH]1)/c1ccccc1	6.2	8.91µM*	7.08µM*	-6.3	-2.9%
CCCNC(=S)Nc1ccc(Br)cc1	1.0	?	11.2µM*	-1.1	5.9%
Cc1cc(C)c(C)c(N=Nc2nc3ccccc3n2C)c1C	-3.1	5.62µM*	2.24µM*	-4.6	?
CC(=O)Nc1ccc(-c2ccnc3c2CC(C(=O)NCC2CCOCC2)O3)cc1 (stereo not drawn)	6.4	.	.	-21.9	.
Fc1cccc(F)c1/C=C/c1ccc2ccccc2n1	42.3	?	?	54.6	22.4µM*
COc1ccc(CCNC(=O)[C@H](C)N2C(=O)N3CCc4c([nH]c5ccccc45)[C@@]3(C)C2=O)cc1	0.2	-1.2%	?	-0.6	-0.5%
Cc1cc(C)nc(Nc2nc3ccccc3s2)n1	12.8	5.8%	?	7.7	?
Cc1cc(Sc2nnc(N)s2)c2ccccc2n1	0.9	11.2µM*	7.94µM*	2.8	-13.7%
S=C(NCC1CCCO1)NC1CCCCC1 (stereo not drawn)	4.0	?	?	-1.8	0.4%
COc1ccc2c(c1OC)C(Cc1ccccc1)N1CCc3cc4c(cc3C1C2)OCO4 (stereo not drawn)	.	?	-22.8%	.	.
C(=N\Nc1nc(-c2ccccc2)cs1)/c1ccco1	-10.6	?	?	-25.7	?
COc1cc(NC(=S)NN2CCOCC2)cc(OC)c1	-7.8	.	.	-2.3	.
CNc1nc(-c2ccc(S(=O)(=O)N3CCCCC3)cc2)cs1	-3.4	.	.	.	5.1%
O=C(CCNC(=O)c1ccc(Cl)cc1)NCc1ccco1	-0.3	.	.	16.0	-8.1%
CCCOc1ccc(C(=O)C(CN2CCOCC2)c2ccccc2)cc1 (stereo not drawn)	-2.7	?	12.6µM*	-7.2	-23.8%
N#CCC(=O)N/N=C\c1cccc(OC/C=C/c2ccccc2)c1	-12.0	-8.6%	?	-13.5	-9.3%
SMILES	Six1-Eya2 blk	Gal4-VP16 FLuc	RORgamma inh	CtBP-E1A inh	p53 reactivation
Cc1ccc(C(=O)Nc2nc(=O)n(C)s2)cc1	9.1	11.2µM*	8.91µM*	-2.2	?
Cc1cccc(C)c1NC(=O)CNC(=O)c1cncc(Br)c1	0.4	7.0%	1.6%	2.6	3.9%
CN(Cc1nc(-c2ccncc2)no1)S(=O)(=O)c1ccccc1	13.2	9.0%	2.51µM*	10.8	-0.1%
CC[C@H](C)[C@H](N)C(=O)N[C@H](C(=O)N[C@@H](CO)C(=O)N[C@@H](C)C(=O)N[C@H](C(=O)N[C@H](C(=O)NCC(=O)N[C@H](C(=O)N[C@@H](CC(C)C)C(=O)O)[C@@H](C)CC)C(C)C)C(C)C)[C@@H](C)CC	.	-0.8%	15.8%	.	.
CCOC(=O)c1c(NC(=S)Nc2ccccc2)sc2c1CCCCC2	4.3	3.98µM*	2.51µM*	9.2	-13.8%
Cc1cc2n(n1)SC(Nc1cccc3ccccc13)N2 (stereo not drawn)	-5.4	4.47µM*	2µM*	-5.0	11.5%
Brc1ccc(/C=N/Nc2ccccn2)cc1	1.0	-23.4%	?	2.0	?
COc1ccc(C)cc1NCc1cccc(OC)c1OC	?	13.5%	17.8µM*	-22.8	-0.1%
O=C(CSc1n[nH]c(-c2ccccc2O)n1)N1CCCc2ccccc21	-1.8	14.5%	11.2µM*	-1.0	-9.6%
Cc1ccc(NC(=O)c2ccc([N+](=O)[O-])o2)cc1C	-6.8	-21.9%	7.94µM*	-7.0	-13.6%
CCCCN(CCCC)S(=O)(=O)c1ccc(C(=O)Nc2nnc(COC)o2)cc1	-13.0	1µM*	0.447µM*	-7.2	8.3%
Cc1ccccc1/C=N/Nc1nc2ccccc2c(=O)n1O	-16.1	?	7.08µM*	-3.3	11.7%
C(=N\Nc1nc2ccccc2[nH]1)/c1cccs1	1.7	4.47µM*	3.16µM*	6.2	?
Clc1cccc(Cl)c1Cn1cnc(=NCc2ccco2)c2[nH]cnc21	-9.6	?	17.8µM*	-9.9	18.9%
O=C(NNC(=O)c1ccccc1-n1cccc1)c1cccnc1	-3.2	.	.	4.9	.
O=C1N/C(=N\N=C\c2cccs2)SC1Cc1ccc(Cl)cc1 (stereo not drawn)	-1.5	0.631µM*	1.12µM*	-5.9	-8.3%
COc1ccccc1Sc1nc(-c2ccccc2)ncc1OC	6.8	0.6%	7.9%	15.2	1.4%
COc1ccc(-c2nc3ccccc3s2)cc1O	-1.6	8.91µM*	10µM*	-5.4	-2.1%
Cc1[nH]c2ccccc2c1/C=N/Nc1ccccc1[N+](=O)[O-]	-68.8*	-7.2%	?	?	-0.5%
O=C(N/N=C/c1ccc([N+](=O)[O-])o1)c1ccc2c(c1)OCO2	-7.5	10µM*	4.47µM*	-15.2	-4.1%
O=C(COc1ccccc1)Nc1nnc(-c2ccc(Cl)cc2)o1	?	5.62µM*	7.08µM*	-23.3	-4.3%
C/C(=N\NC(=O)C1CC1)c1ccc(Cl)cc1	0.0	-11.7%	32.0%	-8.2	15.4%
